Source: PubChem BioAssay (National Center for Advancing Translational Sciences (NCATS))
D1 antagonist = human D1 dopamine receptor antagonism; HEK293 TREx D1 cells, calcium flux, dopamine EC80; stronger effect = lower value; P21728; 360,000 compounds, 3.2% hits; activity change, negative = inhibition, % at 10 µM; in the data active = activity change below about -30%; note: % is set by controls: 0 for no effect and ±100 for the full control effect
Target sequence (P21728 whole entry, looked up): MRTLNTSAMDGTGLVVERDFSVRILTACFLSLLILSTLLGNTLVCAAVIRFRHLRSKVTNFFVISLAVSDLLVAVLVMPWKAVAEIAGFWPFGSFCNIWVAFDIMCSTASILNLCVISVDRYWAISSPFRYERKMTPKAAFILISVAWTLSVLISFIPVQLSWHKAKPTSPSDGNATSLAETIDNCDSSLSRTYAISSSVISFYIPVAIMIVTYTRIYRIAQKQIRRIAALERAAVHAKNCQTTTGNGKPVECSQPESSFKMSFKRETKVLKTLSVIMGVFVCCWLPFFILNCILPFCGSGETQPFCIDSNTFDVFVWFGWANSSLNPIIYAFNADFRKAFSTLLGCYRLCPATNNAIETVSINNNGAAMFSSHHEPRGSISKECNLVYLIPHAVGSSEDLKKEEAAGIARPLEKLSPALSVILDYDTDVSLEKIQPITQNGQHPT
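Kinetic fluorescence of a calcium dye serves as the read-out. D1-expressing Hek293 Trex cells, induced overnight at 30 C, are exposed to compound for 180 s before an EC80 dopamine addition, then read 180 s further.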
D1 PAM = enhances dopamine response at the human D1 receptor; P21728; HEK293 TREx D1 cells, calcium flux, dopamine EC20 potentiation; potentiation, % at 10 µM; 360,000 compounds, 0.036% hits; in the data active = potentiation above about 30%; note: 0% is about no effect
D1 ag = human D1 receptor agonism; P21728; HEK293 T-REx D1 cells, calcium flux, agonist mode; activation, % at 2 µM; 360,000 compounds, 1% hits; AID 504660; note: 0% is about no effect
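Agonism was scored from calcium flux recorded over 180 s (1 read/s) after pintool compound addition, following a 10-cycle baseline. Cells were inducible force-coupled HEK293 TREx D1, plated overnight at 30 C and loaded with no-wash calcium dye.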
TRHR agonist = TRH receptor (human) agonism; 360,000 compounds, 0.18% hits; activation, % at 2 µM; TRHR cells, calcium flux fluo-8, FDSS agonist mode; AID 493084; note: 0% is about no effect
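TRHR-expressing cells loaded with fluo-8 calcium dye; 23 nL library compound pin-transferred, kinetic FDSS fluorescence (Ex 480/Em 530) recorded about 180 s for agonist-induced calcium release, before a 10 nM TRH EC20 addition for potentiator mode.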
TRHR PAM = TRH receptor (human) allosteric enhancement | P34981 | TRHR cells, fluo-8 calcium fluorescence, EC20 TRH enhancement | enhancement, % at 2 µM | 360,000 compounds, 0.66% hits | AID 493056; in the data active = enhancement above about 30%; note: 0% is about no effect
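TRHR-expressing cells loaded with fluo-8 calcium dye were read kinetically (ex 480/em 530) during compound addition, then stimulated with an EC20 of TRH (10 nM final). Enhancement of the Gq-mediated intracellular calcium response was scored.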
Numbers without * were called inactive; ! = not confirmed by another sample. Hits are enriched below; roughly 4.6% of the tested compounds scored in any of these assays. Cut-off read from the data, not from the text of the source, unless noted: active = activation above about 30%; inactive = the rest.

SMILES	D1 antagonist	D1 PAM	D1 ag	TRHR agonist	TRHR PAM
C[C@H](NC(=O)C1(c2ccccc2)CCN(C(=O)OC(C)(C)C)CC1)C(=O)N[C@@H](C(=O)O)c1ccccc1	5.5	-1.2	0.4	0.1	-3.1
CCCNC(=O)c1nnsc1S(=O)(=O)c1ccc(Cl)cc1	-38.8*	-7.1	-0.1	11.6	-10.9
COc1ccc(Br)cc1CNC(=O)CN1C(=O)c2cccnc2Oc2ccc(C)cc21	7.0	0.1	-0.2	-0.7	0.5
c1coc(CNc2ncnc3[nH]ncc23)c1	-40.7*	-4.3	6.0	1.8	7.5
CCOc1cc(C(=O)Nc2ccc3c(c2)n(C)c(=O)c(=O)n3C)cc(OCC)c1OCC	-0.7	3.2	-0.4	-0.7	-0.3
O=C(NC(=S)Nc1ccccn1)c1cccc([N+](=O)[O-])c1	-55.0*	-6.0	0.0	-0.3	-5.7
Cc1nn(CC(=O)Nc2ccc(C(C)C)cc2)c(=O)c2c(C)n(-c3ccc(Cl)cc3)nc12	2.8	0.4	0.9	0.2	5.0
Cc1ccccc1NC(NC(=O)OCCn1c([N+](=O)[O-])cnc1C)C(Cl)(Cl)Cl (stereo not drawn)	-33.1*	-3.8	5.5	-1.4	-0.2
Cc1noc(Cn2c(=O)c3cc4c(cc3n(CC(=O)Nc3cccc(Cl)c3)c2=O)OCO4)n1	5.1	0.2	5.2	1.4	-0.5
Cc1ccccc1Cn1ccc(NC(=O)c2cnn3c(C(F)(F)F)cc(-c4ccco4)nc23)n1	-56.7*	-6.7	1.0	-0.1	-5.4
O=C1CSC(=S)N1c1cccc(Br)c1	-82.5*	-15.7	3.1	-0.5	-16.4
Cc1nonc1C(=O)N/N=C/c1cccc(O)c1	-42.7*	-6.0	1.9	0.2	-0.6
CCCN1CCN(CCCNC(=O)c2cc3c(s2)-c2ccccc2OC3)CC1	-12.1	-11.2	4.8	0.2	37.1*!
COc1ccc(Nc2cc(C)nc3ccccc23)cc1	1.2	-2.6	1.7	-0.2	-5.8
Nc1ccc2cn[nH]c2c1	7.2	5.8	0.5	-0.6	-4.6
N#C/C(=C\c1ccc(-c2ccc(C(=O)O)cc2)o1)c1nc2ccccc2[nH]1	2.5	-2.0	42.7*	30.9*!	3.5
COc1ccccc1NS(=O)(=O)c1ccc(N/N=C(\C)C(C)C)c([N+](=O)[O-])c1	-31.2*	-2.5	1.1	-1.7	0.8
CCn1c(COc2ccc(OC)cc2)nc2ccccc21	-16.9	-6.5	3.6	-0.2	0.6
CCOC(=O)c1c(C(C)(C)C)oc2ccc(O)cc12	-1.5	3.0	88.2*	-1.0	-4.6
CC(C)(C)OC(=O)N1CCC(c2c(C(=O)Nc3cccc(C(F)(F)F)c3)cnn2-c2ccc(F)cc2F)CC1	-24.6	-4.1	4.3	1.4	14.0
O=C(NC(=O)N1CCN(c2cccc(Cl)c2)CC1)c1ccc(Cl)cc1	-37.1*	-19.3	10.4	3.2	-2.4
CCn1ccnc1CN1CCN(CC=C(C)C)C(CCO)C1 (stereo not drawn)	-10.2	-3.5	0.3	0.0	31.3*
CC(=O)c1ccc(N2CCN(C(=O)c3nn(Cc4ccccc4)c(=O)c4ccccc34)CC2)cc1	-44.9*	-6.5	3.5	0.3	0.8
CC1CCCCC1N(C)C1CCN(C(=O)CNC(=O)/C=C/c2cccc(Cl)c2)CC1 (stereo not drawn)	-30.5*	-2.1	14.0	-0.7	-0.4
COc1ccc(/C=C/C(=O)NCC(=O)N/N=C(/C)c2ccco2)cc1	2.4	-1.0	-0.2	-0.1	0.9
SMILES	D1 antagonist	D1 PAM	D1 ag	TRHR agonist	TRHR PAM
OC(CN1CCN(c2cccc(Cl)c2)CC1)c1ccccc1 (stereo not drawn)	-34.9*	-9.1	4.3	0.4	-6.0
COC(=O)CCCC(=O)N1CCCC(C(=O)c2ccccc2SC)C1 (stereo not drawn)	-20.3	-5.2	3.4	-1.2	1.2
COc1ccc(NC(C)C(=O)N/N=C/c2ccccc2OCc2cccc(Br)c2)cc1 (stereo not drawn)	-10.0	-1.4	4.1	0.3	33.6*
O=C(COc1ccc(Cl)cc1)OCC(=O)N1CCCCCC1	-34.4*	7.3	1.1	-0.3	-1.9
O=C(CSc1c2c(nc3ccccc13)CCC2)Nc1ccc(F)cc1F	-36.4*	-2.1	-1.3	-0.8	-8.3
COc1ccc(NC(=O)CCc2c(C)nc3cc(-c4cccc(F)c4)nn3c2C)cc1Cl	-23.0	-6.8	0.4	-0.1	40.5*
O=C(CSc1nnc(COc2ccc(Cl)cc2)o1)N1CCCC1	9.7	-2.0	0.9	-1.6	-7.0
COc1ccc(NC(=O)CN2C(=O)c3cccnc3Sc3ccccc32)cc1OC	11.0	-4.3	0.7	-0.6	-8.3
O=[N+]([O-])c1cc(C(F)(F)F)cc([N+](=O)[O-])c1N1CCN(S(=O)(=O)c2ccccc2)CC1	-32.3*	-4.2	1.4	0.2	-1.3
Cc1ccc(-n2nc(C(=O)N(C)Cc3ccccc3)c3c4ccccc4n(C)c3c2=O)cc1	4.9	0.8	3.9	-0.4	-4.7
Cc1nc(CC(=O)Nc2nc(C(C)(C)C)cs2)cs1	-38.4*	-7.4	11.9	-1.2	15.4
CCOc1ccc(N(C)C(CNS(=O)(=O)c2ccccc2)c2ccccc2)cc1 (stereo not drawn)	-3.7	-0.6	1.9	-0.7	0.4
CCN(C(=O)COC(=O)/C=C/c1c(C)nn(-c2ccccc2)c1C)C1CCS(=O)(=O)C1 (stereo not drawn)	25.5	3.2	5.3	0.0	0.4
O=c1c2ccccc2nc(CSc2nnnn2-c2ccccc2)n1-c1ccccc1Cl	-35.3*	-1.1	2.9	-0.4	-0.9
COC(=O)c1cccc(-n2c(C)cc(C=O)c2C)c1	-30.3*	-4.2	2.8	-2.4	-5.2
CC1CCN(CCCCOc2ccccc2-c2ccccc2)CC1	-59.2*	-6.3	19.6	0.7	5.5
Cc1c([C@H]2[C@@H](CC#N)C2(C)C)c2ccccc2n1C	-12.4	-6.7	0.6	-1.3	-0.8
CCOC(=O)c1cnc2cc(C(F)(F)F)ccc2c1Nc1ccc(F)cc1F	-8.2	3.8	1.4	1.7	-1.1
Cc1c(Cl)cccc1N1CCn2c1nc1c2c(=O)n(CC(=O)O)c(=O)n1C	-2.9	-2.7	-1.0	-0.5	13.4
Cc1c(NC(=O)Nc2ccc(Br)cc2F)sc2nc3n(c(=O)c12)CCC(C)CC3 (stereo not drawn)	26.7	-7.3	0.8	-0.2	-1.2
CCOc1ccccc1NC(=O)C1CCN(S(=O)(=O)c2ccc3c(c2)CCCN3C(C)=O)CC1	-2.7	0.2	-1.0	-0.3	-0.3
CC(=O)c1c(C)[nH]c(C(=O)NCc2ccco2)c1C	-64.5*	-8.3	1.6	-0.2	-0.8
